# The supplement of paper PMC12645437, “Orthogonal IMiD-Degron Pairs Induce Selective Protein Degradation in Cells” (ACS Chemical Biology, 2025)
# Whole data set: some 8,300 sequences, median “log2 fold change of degron read counts, EGFP-low vs EGFP+ sorted cells (limma voom), compound-induced degradation” near -1.1, cut for the highest 2% near 3.2. The list comes from a sample in which the highest values are over-represented; it also holds similar and randomly drawn sequences.
# T1: CRBN, Q96SW2
# T1 chain: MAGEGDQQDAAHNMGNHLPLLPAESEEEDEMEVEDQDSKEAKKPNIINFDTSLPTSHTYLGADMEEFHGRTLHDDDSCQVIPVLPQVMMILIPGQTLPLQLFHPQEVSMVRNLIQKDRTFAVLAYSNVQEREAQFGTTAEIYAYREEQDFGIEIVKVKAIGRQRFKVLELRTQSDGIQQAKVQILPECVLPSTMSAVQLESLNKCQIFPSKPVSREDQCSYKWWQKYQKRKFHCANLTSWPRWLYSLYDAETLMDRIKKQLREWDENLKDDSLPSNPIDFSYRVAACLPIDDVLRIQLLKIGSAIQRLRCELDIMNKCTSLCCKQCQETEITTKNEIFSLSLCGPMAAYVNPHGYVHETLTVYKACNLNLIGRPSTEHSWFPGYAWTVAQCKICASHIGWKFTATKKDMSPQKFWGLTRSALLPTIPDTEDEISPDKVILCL
# Target: T1, CRBN, Q96SW2
# Assay: log2 fold change of degron read counts, EGFP-low vs EGFP+ sorted cells (limma voom), compound-induced degradation; higher = more compound-induced degradation of the degron-EGFP fusion; degrons are variants of IKZF1/3 zinc finger 2; compound dose not given here
# Details: Jurkat, 18 h
# [1] = compound: compound 19 (5-tert-butyl-thalidomide)
# [2] = compound: compound 22 (5-morpholino-thalidomide)
# [3] = compound: compound 33 (diphenyl IMiD analogue)
# 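Also: pooled lentiviral library of zinc finger degron-EGFP fusions in mCherry-positive Jurkat cells, FACS-sorted after compound exposure, with degron abundance counted by next-generation sequencing.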
Sequence,log2 fold change of degron read counts [1],log2 fold change of degron read counts [2],log2 fold change of degron read counts [3],log2 fold change of degron read counts (compound: thalidomide)
"FTCNQCGHFFTQKGNLLRHIKL [46F_47T_49N_50Q_52G_53H_54F_55F_67L_, Q9UKT9]",-1.82,-2.32,-2.31,-2.01
"FICEICGRCFTQKGNLLRHIKL [46F_47I_49E_50I_52G_53R_54C_55F_67L_, Q9UKT9]",-2.73,-1.99,-0.856,-0.602
"FCCPVCGAHFTQKGNLLRHIKL [46F_47C_49P_50V_52G_53A_54H_55F_67L_, Q9UKT9]",1.59,0.752,1.65,0.961
"LRCNQCGFFCTQKGNLLRHIKL [46L_47R_49N_50Q_52G_53F_54F_55C_67L_, Q9UKT9]",-1.45,-1.65,-1.16,-0.846
"FDCEICGASFTQKGNLLRHIKL [46F_47D_49E_50I_52G_53A_54S_55F_67L_, Q9UKT9]",3.18,0.784,0.437,1.24
"FYCEICGASFTQKGNLLRHIKL [46F_47Y_49E_50I_52G_53A_54S_55F_67L_, Q9UKT9]",3.72,3.7,2.91,1.64
"FMCEICGASFTQKGNLLRHIKL [46F_47M_49E_50I_52G_53A_54S_55F_67L_, Q9UKT9]",1.61,1.94,2.9,2
"FGCEICGASFTQKGNLLRHIKL [46F_47G_49E_50I_52G_53A_54S_55F_67L_, Q9UKT9]",3.07,2.12,1.77,1.03
"FCCEICGASFTQKGNLLRHIKL [46F_47C_49E_50I_52G_53A_54S_55F_67L_, Q9UKT9]",3.35,2.7,2.35,2.35
"FKCEICGASFTQKGNLLRHIKL [46F_47K_49E_50I_52G_53A_54S_55F_67L_, Q9UKT9]",1.57,-0.809,-2.2,-0.268
"FSCEICGASFTQKGNLLRHIKL [46F_47S_49E_50I_52G_53A_54S_55F_67L_, Q9UKT9]",3.56,2.8,2.11,1.64
"FHCEICGASFTQKGNLLRHIKL [46F_47H_49E_50I_52G_53A_54S_55F_67L_, Q9UKT9]",3.13,2.67,1.52,0.22
"FQCEICGASFTQKGNLLRHIKL [46F_47Q_49E_50I_52G_53A_54S_55F_67L_, Q9UKT9]",2.5,2.8,2.23,3.75
"FWCNICGAGFTQKGNLLRHIKL [46F_47W_49N_50I_52G_53A_54G_55F_67L_, Q9UKT9]",1.8,1.84,0.64,-0.741
"FTCDQCGAIFTQKGNLLRHIKL [46F_47T_49D_50Q_52G_53A_54I_55F_67L_, Q9UKT9]",-3.12,-2.8,-2.46,-2.63
"LTCEICGFFCTQKGNLLRHIKL [46L_47T_49E_50I_52G_53F_54F_55C_67L_, Q9UKT9]",0.0809,0.0956,0.606,0.98
"FFCNICGAKFTQKGNLLRHIKL [46F_47F_49N_50I_52G_53A_54K_55F_67L_, Q9UKT9]",1.77,1.78,0.0329,-0.6
"FQCNVCGAGFTQKGNLLRHIKL [46F_47Q_49N_50V_52G_53A_54G_55F_67L_, Q9UKT9]",-0.572,-0.754,-0.58,1.66
"FQCNQCGRQFTQKGNLLRHIKL [46F_47Q_49N_50Q_52G_53R_54Q_55F_67L_, Q9UKT9]",-3.25,-3.61,-3.19,-2.34
"FKCDQCGAQFTQKGNLLRHIKL [46F_47K_49D_50Q_52G_53A_54Q_55F_67L_, Q9UKT9]",-2.9,-3.7,-3.4,-3.16
"FECDQCGANFTQKGNLLRHIKL [46F_47E_49D_50Q_52G_53A_54N_55F_67L_, Q9UKT9]",-3.58,-4.58,-1.92,-1.86
"FACEQCGAFFTQKGNLLRHIKL [46F_47A_49E_50Q_52G_53A_54F_55F_67L_, Q9UKT9]",-1.43,-2.96,-2.14,-2.45
"FHCDVCGAQFTQKGNLLRHIKL [46F_47H_49D_50V_52G_53A_54Q_55F_67L_, Q9UKT9]",-0.281,0.385,-0.661,-1.69
"FVCDVCGAQFTQKGNLLRHIKL [46F_47V_49D_50V_52G_53A_54Q_55F_67L_, Q9UKT9]",-1.63,0.889,1.87,0.809
"FECDVCGAQFTQKGNLLRHIKL [46F_47E_49D_50V_52G_53A_54Q_55F_67L_, Q9UKT9]",-2.41,-2.69,-1.62,-0.629
"FYCDVCGAQFTQKGNLLRHIKL [46F_47Y_49D_50V_52G_53A_54Q_55F_67L_, Q9UKT9]",2.41,3.24,1.63,-0.781
"FQCDVCGAQFTQKGNLLRHIKL [46F_47Q_49D_50V_52G_53A_54Q_55F_67L_, Q9UKT9]",-1.59,0.635,0.642,2.41
"FWCDVCGAQFTQKGNLLRHIKL [46F_47W_49D_50V_52G_53A_54Q_55F_67L_, Q9UKT9]",2.68,3.85,1.36,-0.531
